In PubChem BioAssay (NCI):
Several values for one entry are separate records, joined by “and”; a condition that tells them apart may be missing. Identical values can stand only once. This is part of a sample that, as a whole, favours compounds with a hit. Of some 79,000 tested, about 15% had one in any assay. Rule as the data show it: active = growth inhibition above about 70%; inactive = the rest. *1 amine or outer side, *2 acyl side, *3 side chain or, on linkers, in order; H or OH if unused. Where a SMILES comes first, the peptide text is derived from it. Bridges are numbered along the chain shown (N, C = ends). Roman numbers before positions name the chains, in order. [ ]: non-standard residue; d: D form. Actinocin(9to1) = Cc1c2oc3c(C)ccc(C(=O)[*:1])c3nc-2c(C(=O)[*:2])c(N)c1=O; NMeY = CN[CH](Cc1ccc(O)cc1)C(=O)O; Sar = CNCC(=O)O

Assays:
[1] = NCI Yeast Anticancer Drug Screen. Data for the rad50 strain (AID 155);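 also: 0% = growth of vehicle-only cultures of the same strain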; details: S. cerevisiae rad50 strain growth inhibition; at 50.0 µM; hits give high values
Summary of the method: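 Cells are treated with compound, grown, and their growth is then scored against vehicle-only cultures of the same repair-deficient yeast strain.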

[2] = NCI Yeast Anticancer Drug Screen. Data for the mec2-1 strain (AID 157); details: S. cerevisiae mec2-1 strain, at 50.0 µM, hits give high values
Summary of the method: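 Each compound was tested on mec2-1 yeast, a strain altered in DNA damage repair or cell cycle control. Growth inhibition is reported relative to vehicle.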

[3] = NCI Yeast Anticancer Drug Screen. Data for the sgs1 mgt1 strain (AID 161);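 also: 0% = growth of cultures given vehicle only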; details: S. cerevisiae sgs1 mgt1 strain, at 50.0 µM, hits give high values
Summary of the method: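 Mutant yeast exposed to compound; growth scored against vehicle-only wells.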

[4] = NCI Yeast Anticancer Drug Screen. Data for the cln2 rad14 strain (AID 165);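 also: 0% = growth equal to vehicle treated cultures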; details: S. cerevisiae cln2 rad14 strain, at 50.0 µM, hits give high values
Summary of the method: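 Test compounds were added to cln2 rad14 yeast cultures; inhibition of growth was then determined by comparison with vehicle treatment.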

[5] = NCI Yeast Anticancer Drug Screen. Data for the bub3 strain (AID 167); details: S. cerevisiae bub3 mutant strain, at 50.0 µM, hits give high values
Summary of the method: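 Part of a panel of yeast mutants defective in DNA damage repair or cell cycle regulation. Each strain is grown with compound, and inhibition is calculated relative to solvent-treated cultures.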

[6] = NCI Yeast Anticancer Drug Screen. Data for the mlh1 rad18 strain (AID 175); details: S. cerevisiae mlh1 rad18 strain growth inhibition; at 50.0 µM; hits give high values
Summary of the method: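 Inhibition values reflect reduced growth of mutant yeast versus vehicle-treated controls following compound exposure; the mutations affect DNA damage repair.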

Measured: growth inhibition

CC(=O)c1c(-c2cccc3ccccc23)c(C#N)c(=S)n(C2OC(CO)C(O)C(O)C2O)c1-c1ccccc1 (stereo unspecified)
inactive: [1] 21.2% and 31.6% | [2] 17.9% and -8.45% | [3] 42.1% and 34.2% | [4] 25.7% and 23.8% | [5] 34.9% and 12.3% | [6] 21.6% and 24.7%

O=c1[nH]c(CCc2ccccc2)nc2ccccc12
inactive: [1] -5.1% and -47.5% | [2] 7.85% and -42.1% | [3] -7.2% and -23.5% | [4] -38% and -11.1% | [5] -26.8% and -31.9% | [6] -2.8% and -4.05%

Cc1c2oc3c(C)ccc(C(=O)NC4C(=O)NC(C(C)C)C(=O)N5CCCC5C(=O)N(C)CC(=O)N(C)C(Cc5ccc(O)cc5)C(=O)OC4C)c3nc-2c(C(=O)NC2C(=O)NC(C(C)C)C(=O)N3CCCC3C(=O)N(C)CC(=O)N(C)C(Cc3ccc(O)cc3)C(=O)OC2C)c(N)c1=O (stereo unspecified) (I: TVP[Sar][NMeY] / II: TVP[Sar][NMeY]; ester I:1-I:C, II:1-II:C; linker I:N-II:N via Actinocin(9to1); configuration not given here)
inactive: [1] -11.3% and -12.8% | [2] 0.3% and 1.3% | [3] -3.65% and -1.8% | [4] 4.7% and 26.5% | [5] -8.7% and 0.35% | [6] -25.1% and -32.2%

Cc1cc(=O)cc(C)o1
inactive: [1] -11.2% and 18.4% | [2] -12.8% and 5.6% | [3] -10.2% and -20.6% | [4] -2.45% and -47.6% | [5] 2.35% and -5.85% | [6] -8.55% and 0.05%

OC1CCN2Cc3ccccc3N=C12 (stereo unspecified)
inactive: [1] 3.1% and 22.2% | [2] -0.3% and 21.7% | [3] 17.4% and -5.9% | [4] 4.5% and 15.8% | [5] -3.05% and 13.4% | [6] -2% and -16.8%

Cc1ccc(S(=O)(=O)NN)cc1
inactive: [1] -8.7% and 9.3% | [2] 2.3% and -9.9% | [3] -3.6% and 5.7% | [4] 2.5% and 6.7% | [5] -30.2% and 16.4% | [6] -20% and 5.9%

C=C1C(=O)OC2/C=C(/C)C3CC(O)C(C)(CC(OC(=O)/C(C)=C/C)C12)O3 (stereo unspecified)
inactive: [1] -9.75% and -7.75% | [2] -12.9% and -20.4% | [3] -6.85% and 0.45% | [4] 13.4% and 8.45% | [5] -5.25% and -26.3% | [6] -5.35% and 2.9%

CC1(O)C(=O)OC(CO)C1O (stereo unspecified)
inactive: [1] 1.4% and 7.1% | [2] 1.6% and 7.15% | [3] -3.45% and -1% | [4] -15.8% and -6.6% | [5] -5.65% and 2.4% | [6] 5.1% and 3.25%

OC(CBr)C(O)C(O)C(O)CBr (stereo unspecified)
inactive: [1] 13.9% and 16.8% | [2] 7.6% and -4.25% | [3] 4.15% and -11.3% | [4] 8.75% and -9.4% | [5] -10.8% and 0.2% | [6] -13% and -11.9%

O=c1[nH]c(SCc2ccccc2[N+](=O)[O-])nc2nc[nH]c12
inactive: [1] -3.6% and -22.9% | [2] -20.8% and 6.4% | [3] -11.8% and -0.5% | [4] -12.7% and 23.1% | [5] -10.8% and -30% | [6] -1.9% and -8.05%

CC(C)(C)CC(C)(C)c1ccc(O)c(SSc2cc(C(C)(C)CC(C)(C)C)ccc2O)c1
inactive: [1] 4.95% and 11.8% | [2] -16.1% and 4.4% | [3] 7.7% and -8.55% | [4] 13.2% and -17.5% | [5] 11.5% and 0.5% | [6] 6.65% and 24.1%

CC1(C)Nc2ccccc2C(c2ccccc2)=NC1=O
inactive: [1] -2.7% and 4.8% | [2] -17.1% and -15.2% | [3] -7% and 0.85% | [4] -5.75% and -0.25% | [5] -4.7% and -4.6% | [6] 12.7% and 13.3%

O=C1c2ccccc2C(=O)c2c(O)ccc(O)c21
inactive: [1] 51.5% and 39.8% | [2] 37.2% and 11.2% | [3] 54.1% and 21.6% | [4] 24.4% and 33.8% | [5] 52% and 28.9% | [6] 50.5% and 13.8%

OC1CC2CCC(C1)S2 (stereo unspecified)
inactive: [1] -1.3% and 4.3% | [2] -25.3% and -2.75% | [3] -3.7% and 13.3% | [4] 9.85% and 13.3% | [5] 2.5% and 4.4% | [6] -11.6% and -1.55%

O=C(O)c1cc(O)c(O)c(O)c1
inactive: [1] 5.3% and 1.55% | [2] -12.6% and -7.9% | [3] 2.2% and 15.6% | [4] 15.6% and -9.5% | [5] 2.25% and 2.85% | [6] 5.8% and 3%

NNc1nc2c(N)ncnc2n1C1OC(CO)C(O)C1O (stereo unspecified)
inactive: [1] -7% and 14% | [2] -5.05% and 15.8% | [3] 17.4% and 4.95% | [4] -21.1% and 15.2% | [5] 14.8% and 13.1% | [6] -5.95% and 10.6%

CC(C)CCC(N)C(=O)O (stereo unspecified)
inactive: [1] -11.7% and 0.15% | [2] -14.9% and -0.55% | [3] -11.5% and -6% | [4] -42.5% and -15.7% | [5] -3.25% and 3.75% | [6] -22.6% and -2%

O=C1C2C3C=CC(C3)C2C(=O)N1O (stereo unspecified)
inactive: [1] 18.1% and 24.3% | [2] -7.6% and -8.3% | [3] 7.1% and 11.2% | [4] 10% and 10.6% | [5] 25.1% and 3.05% | [6] 11.4% and 18.5%

O=C(O)CN(CCO)CCO
inactive: [1] -17.9% and -21.6% | [2] 7.65% and -16.6% | [3] 21.4% and 12.2% | [4] -29.1% and 1.45% | [5] -27.9% and -16.8% | [6] -18% and 10.1%

O=c1oc2c(O)c(O)cc3c(=O)oc4c(O)c(O)cc1c4c23
inactive: [1] 25.8% and 6.65% | [2] 18.6% and -20.1% | [3] 34.7% and -10.7% | [4] 19% and -8.75% | [5] 29% and -35.9% | [6] -8.1% and -19.1%

COc1ccc(Cc2c3cc(O)c(=O)cc-3ccn2C)cc1OC
inactive: [1] 2.75% and 47.7% | [2] 14.2% and 24.5% | [3] 23.4% and 22.3% | [4] 32.2% and 8.35% | [5] 29.2% and 5.5% | [6] 28.1% and 17.9%
